Rows were chosen to be rich in hits. Some 6.5% of all compounds tested hit in one or more screens of this group.
Spn PMK inh – inhibitors of Streptococcus pneumoniae phosphomevalonate kinase. purified PMK, PK/LDH-coupled NADH absorbance 340 nm. inhibition, % at 10 µM. 65,000 tested, 0.49% active. AID 539;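 active = top-ranked compounds by inhibition in the single 10 µM screen, taking a fixed number of the strongest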;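 note: 0% = full reaction with DMSO carrier and 100% = background rate without enzyme reaction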
NADH enzymes – inhibitors of enzymes used to reach an NAD/NADH endpoint; coupled PK/LDH NADH assays, four targets; AID 774; 65,000 tested, 0.02% active; IC50, µM (titrated, usually from 10 µM), for inactives: at the top dose inhibition;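 active = single-dose screening hits from any of four coupled enzyme assays that gave an IC50 when retested across doses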;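 note: the DPM-DC format reads NADH fluorescence rather than 340 nm absorbance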
Spn MK inh – blocks S. pneumoniae mevalonate kinase. purified MK, PK/LDH-coupled NADH absorbance 340 nm. 65,000 tested, 0.48% active. AID 555. inhibition, % at 10 µM;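 active = ranked among the strongest by inhibition in the single 10 µM screen, a fixed top-ranked set picked for dose follow-up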
Fluor 339 460 – intrinsic fluorescence of library compounds, ex339/em460 – biochemical, MLSMR library, data from DPM-DC assay, artefact control, profiling panel; compound autofluorescence, ex339/em460 nm, NADH buffer; stronger effect = higher value; 1 = no-compound wells, NADH background; 65,000 tested, 5.5% active; AID 709; fluorescence fold increase at 10 µM;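 active = at 10 µM, mean starting fluorescence two-fold or more over control wells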;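 note: signal is the first read of a kinetic run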
A340 absorber – compound absorbs light at 340 nm | AID 708 | compound absorbance at 340 nm, fold over control | 65,000 tested, under 10 active | fold change at 10 µM;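 active = at 10 µM dose, initial 340 nm absorbance at least 2 fold that of control wells; inactive = change under 2 fold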;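 note: initial absorbance extrapolated from kinetic A340 decline of NADH oxidation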
Spn DPM-DC inh – S. pneumoniae DPM-DC inhibition; purified DPM-DC, PK/LDH coupled NADH fluorescence; calls only at 10 µM; 65,000 tested, 0.49% active; AID 556;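 active = the 320 compounds with the highest percent inhibition in the single-dose primary screen, excluding strongly autofluorescent ones, cut at about 32% in these data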;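 note: kinetic rate of NADH fluorescence loss reporting ADP formed by the decarboxylase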
The depositor's hits bear a star; i = inactive; x = not tested or not shown; + = active, no number.

SMILES	Spn PMK inh	NADH enzymes	Spn MK inh	Fluor 339 460	A340 absorber	Spn DPM-DC inh
COc1cc(NC(=O)CN2c3cccc4cccc(c34)S2(=O)=O)cc(OC)c1OC	4.0	14.0%	13.0	2.56*	1.09	i
NC(=O)c1cc2ccc(O)cc2oc1=NCc1ccccc1	19.0	10.0%	0.0	4.64*	1.03	x
Cc1cc(N2CCCCC2)n2ncc(-c3ccc(Cl)cc3)c2n1	3.0	10.0%	16.0	3.73*	1.01	x
Cc1cc2c(cc1C)NC(c1cccnc1)C1=C(CC(C)(C)CC1=O)N2 (stereo not given)	10.0	10.0%	11.0	0.96	1.3	i
CCOC(=O)c1sc2nc(CC(=O)OC)nc(NCc3ccco3)c2c1C	16.0	10.0%	0.0	1.46	1.1	i
NS(=O)(=O)c1cc2c(cc1Cl)NC=NS2(=O)=O	0.0	2.0%	2.0	1.04	1	i
CC(C)NC(=O)CSc1nnc(-c2ccc(S(=O)(=O)N3CCCC3)cc2)n1CC1CCCO1 (stereo not given)	11.0	19.0%	45.0*	1.07	0.98	i
O=C(CCSc1nc(-c2ccco2)cc(C(F)(F)F)n1)N1CCN(c2ccccc2)CC1	3.0	1.0%	0.0	1.14	1.1	i
COC(=O)CN(c1ccccn1)S(=O)(=O)c1ccccc1	6.0	10.0%	2.0	3.14*	1.03	i
Cc1cc(NC(=O)CCC(=O)N(c2ccc(F)cc2)C(C(=O)NC2CCCC2)c2ccncc2)no1 (stereo not given)	12.0	10.0%	3.0	1.13	1	i
COc1ccc(-c2nnn(CCc3nn[nH]n3)n2)cc1OC	7.0	1.0%	0.0	1.06	0.98	i
CC(C)OCCCn1c(-c2ccco2)nc2nc3ccccc3nc21	7.0	8.0%	8.0	3.76*	1.13	x
COc1cc2c(cc1OC)/C(=C/C(=O)N1CCOCC1)NC(C)(C)C2	1.0	13.0%	6.0	2.47*	1.04	+
COC(=O)c1ccc(-c2ccc(CNCC(O)c3ccccc3)o2)cc1 (stereo not given)	9.0	6.0%	6.0	2.93*	1.02	x
C=C(C)CSc1nc2c(c(=O)[nH]c(=O)n2C)n1CCC(C)C	2.0	2.0%	4.0	1.08	1.04	i
O=C(c1ccco1)N1CCN(S(=O)(=O)c2ccc(S(=O)(=O)NC3CCCCC3)cc2)CC1	0.0	0.0%	0.0	1.08	1.02	i
CC(C)CCNC(=O)CN(Cc1ccc2c(c1)OCO2)C(=O)CCC(=O)Nc1ccccn1	8.0	4.0%	5.0	1.01	0.98	i
COc1cc(-c2c(C#N)c(N)nc3c2c(C)nn3-c2ccc(C)c(C)c2)cc(OC)c1OC	3.0	2.0%	0.0	3.79*	1.08	x
Cc1ccc(S(=O)(=O)Nn2c(C)ccc2C)cc1	10.0	8.0%	9.0	1.08	1.06	i
Cc1nonc1NC(=O)CSc1ccc(-c2ccccc2)nn1	27.0*	10.0%	1.0	0.99	0.96	i
CCCc1cc(=O)n2[nH]c(C)cc2n1	12.0	7.0%	0.0	1.19	1.02	i
COc1ccc2c(c1)CCc1c(C(=O)Nc3ccc(OC)c(OC)c3)noc1-2	16.0	5.0%	0.0	2.17*	0.99	i
CCCNC(=O)c1c(N)n(-c2cccc(OC)c2)c2nc3ccccc3nc12	7.0	10.0%	12.0	3.82*	1.03	x
Cc1cc(CN2CCN(CCC#N)CC2)c(O)c(C2(C)CCCCC2)c1	0.0	0.0%	3.0	1.03	1.01	i
CCCNC(=O)c1c(N)n(-c2ccc3c(c2)OCO3)c2nc3ccccc3nc12	15.0	9.0%	7.0	1.45	1.06	i
SMILES	Spn PMK inh	NADH enzymes	Spn MK inh	Fluor 339 460	A340 absorber	Spn DPM-DC inh
O=C(NCCN1CCOCC1)c1ccc2c(c1)N(Cc1ccccc1)CCS2	8.0	9.0%	9.0	2.03*	1.04	x
CCCCCn1c2nc3ccccc3nc2c2c(=O)n(CC(C)C)cnc21	2.0	7.0%	5.0	1.71	0.96	i
Cc1ccc2c(c1)-c1cc(C)nn1C(c1ccc3c(c1)OCO3)N2 (stereo not given)	7.0	5.0%	0.0	1.96	0.97	i
CC(c1ccco1)N(C(=O)c1ccc(Cl)s1)c1ccccn1 (stereo not given)	20.0	7.0%	0.0	1.05	0.99	i
Cc1ccc(CCNC(=O)C2CCN(C(=O)N(C)C)CC2)cc1	12.0	4.0%	0.0	1.05	1	i
CN(C)C=Nc1ncc2c3ccccc3n(CCN(C)C)c2c1C#N	16.0	16.0%	10.0	2.3*	1.19	i
CCOC(=O)C(NS(=O)(=O)c1ccc(Br)cc1)C(C)C (stereo not given)	20.0	11.0%	12.0	1.07	1	i
